The list is not random: actives were taken first. Their share in the collection is about 1.3%.
SRC3 inh: inhibitors of human steroid receptor coactivator 3 (SRC3); AID 588352; inhibition, % at 3.6 µM; Q9Y6Q9; 360,000 tested, 0.17% active; HEK293 GAL4-SRC3 luciferase reporter, luminescence;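 active means inhibition above a per-campaign cutoff, the mean of all compounds plus 3 SD, cut at about 60% in these data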;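 further: 0% = DMSO-treated cells and 100% = gossypol-treated cells at 36 µM; higher means less SRC3-driven luciferase light from the GAL4 reporter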
NCOA1 inh: inhibitors of human steroid receptor coactivator 1 (SRC1); Q15788; HEK293 GAL4-SRC1 luciferase reporter, luminescence; inhibition, % at 3.6 µM; 360,000 tested, 0.12% active; AID 588354;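 active means inhibition above the campaign mean plus 3 SD, with each screening campaign given its own cutoff, cut at about 60% in these data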;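 further: 0% = DMSO treated cells and 100% = gossypol at 36 µM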
NCOA2 inhibitor: inhibits human steroid receptor coactivator 2 | Q15596 | HEK293 GAL4-SRC2 luciferase reporter, luminescence | inhibition, % at 9 µM | 370,000 tested, 0.17% active | AID 651957;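 active means inhibition above the mean inhibition of all tested compounds plus 3 SD, set per campaign, cut at about 52% in these data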;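 further: 0% = DMSO treated cells and 100% = cells given Gossypol at 36 µM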
Gli-Sufu antag: blocks Gli-Sufu signaling in a luciferase reporter. 340,000 tested, 0.74% active. Sufu-KO-LIGHT fibroblasts, Gli luciferase reporter luminescence. inhibition, % at 5 µM. AID 588413;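 active means inhibition above about 55%, limit read from the data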;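 further: 0% = DMSO-treated cells and 100% = wells with medium but no cells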
NR5A2 inv ag: suppresses constitutive activity of human LRH-1 | O00482 | HEK293T StAR-luciferase reporter, LRH-1 transfected, 24 h | inhibition, % at 3.6 µM | 360,000 tested, 0.13% active;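 active means inhibition above the mean inhibition of all tested compounds plus 3 SD, cut at about 73% in these data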;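 further: 0% = DMSO wells and 100% = reporter-only cells lacking LRH-1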
NR2F2 inh: inhibitors of human COUP-TFII (NR2F2). HEK293T NGFI-A luciferase reporter, luminescence. inhibition, % at 8.6 µM. 370,000 tested, 0.7% active;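 active means inhibition above a per-plate cutoff, mean inhibition of test wells between control levels plus 3 SD, cut at about 38% in these data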;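 further: cells cotransfected with COUP-TFII expression vector driving the NGFI-A reporter; 0% = median of COUP-TF2 test wells and 100% = reporter-only cells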
VP16 Luc counter: VP16 inhibition counter-screen for COUP-TFII; shares compounds with NR2F2 inh; HEK293 Gal4-VP16 luciferase reporter, luminescence; inhibition, % at 8.5 µM; 2,500 tested, 25% active; AID 687007; in the data active means inhibition above about 13%
NR2F2 inh conf: COUP-TFII (NR2F2) inhibition, confirmation assay; shares compounds with NR2F2 inh; 2,500 tested, 45% active; HEK293 NGFI-A luciferase reporter, luminescence; AID 687008; inhibition, % at 8.5 µM;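 active means mean inhibition over three repeats above a set limit taken from the earlier primary screen, cut at about 38% in these data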;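 further: 100% = cells given the luciferase reporter alone without the COUP-TF2 vector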
* = called active by the depositor; · = no result shown.

SMILES | SRC3 inh | NCOA1 inh | NCOA2 inhibitor | Gli-Sufu antag | NR5A2 inv ag | NR2F2 inh | VP16 Luc counter | NR2F2 inh conf
CCOC(=O)[C@@]12CCCC=C1N(CCc1ccc(Cl)cc1)C(=O)[C@H]2CC(=O)NCCc1ccccc1OC | · | · | 16 | · | · | -1 | · | ·
COc1ccc(N(CC(=O)Nc2ccc(C)cc2)S(=O)(=O)c2c(C)noc2C)cc1 | 12 | 9 | 23 | 2 | 0 | 14 | · | ·
COc1cccc(NC(=O)c2ccc(CN3CCc4ccccc4C3)cc2)c1 | -4 | -6 | -23 | 28 | 1 | 54* | -46 | 18
CCc1csc(N2[C@H](CN(CCOC)S(=O)(=O)c3ccccc3[N+](=O)[O-])[C@H](c3ccccc3)[C@@H]2CO)n1 | · | · | -27 | · | · | -5 | · | ·
CC(C)NC(=O)N1CCCN(c2nc3ccc(Cl)cc3s2)CC1 | 9 | -6 | -16 | -7 | 12 | 41* | -31 | 5
CN(C)c1ccc(/C=C/c2nc3ccccc3s2)cc1 | 64* | 56 | 54* | 22 | 41 | 69* | 52* | 82*
CCN(CC)c1ccc(C(=C2C=CC(=[N+](CC)CC)C=C2)c2ccc(N(CC)CC)cc2)cc1 | 79* | 67* | 16 | 87* | 96* | 83* | 57* | 80*
CCc1ccc(-c2nc(CSCC(=O)N3CCN(c4ccccn4)CC3)c(C)o2)cc1 | 37 | 9 | 14 | 27 | 36 | 52* | 9 | 23
O=C(NCCc1cn2ccccc2n1)c1cc(COc2ccc3ncccc3c2)on1 | 33 | 15 | 2 | 44 | 17 | 64* | -3 | 83*
COC(=O)C1CCCCN1C(=O)c1cc(COc2cccc3cccnc23)on1 (stereo unspecified) | 22 | 6 | -12 | 6 | 0 | -9 | · | ·
COc1ccc(CCNc2ncnc3sc(C)cc23)cc1OC | 26 | 19 | 36 | 69* | 46 | 79* | -1 | 68*
CC(C)(C)CN1CCN(Cc2nc(-c3ccc(F)cc3)cs2)CC1CCO (stereo unspecified) | 8 | 7 | 6 | 9 | 21 | 48* | 6 | 28
CCOC(=O)C(NC(=O)c1ccccc1)(Nc1cccc(C)n1)C(F)(F)F (stereo unspecified) | -1 | 3 | -9 | -1 | -7 | 39* | -5 | 2
Cc1ccc(Cc2c(-c3ccco3)nc3c4ccccc4ccn23)cc1 | -1 | 25 | -18 | · | 38 | 41* | -107 | 19
O=C1C(=O)N(Cc2ccc(-c3ccc(F)nc3)cc2)c2ccc(OC(F)(F)F)cc21 | · | · | · | · | · | -49 | · | ·
CC(C)c1cc(C(C)C)c(S(=O)(=O)NCC(=O)N2CCN(c3ncccn3)CC2)c(C(C)C)c1 | · | · | -1 | · | · | -13 | · | ·
CCCC[C@H]1C2CC(OC(=O)Nc3ccccc3OC)C(C2)[C@H]2CCCCN21 (stereo partly specified) | · | · | 3 | · | · | 8 | · | ·
CCOc1ccc(C2C=C(c3ccc(F)cc3)Nc3ncnn32)cc1 (stereo unspecified) | -64 | -43 | -52 | -38 | -63 | -31 | · | ·
CCC(C)NS(=O)(=O)c1ccc(S(=O)(=O)N(CCc2ccc(OC)c(OC)c2)Cc2cccs2)cc1 (stereo unspecified) | -5 | -8 | 29 | 1 | 15 | 58* | 9 | 48*
COC(=O)[C@]12C[C@H](CC(=O)N3CCCCC3)C(=O)N(Cc3ccco3)C1=C[C@H](C(C)(C)C)O[C@@H]2C | · | · | 5 | · | · | -3 | · | ·
Cn1nnnc1SCc1nc2scc(-c3ccc(Cl)cc3)c2c(=O)[nH]1 | 10 | 14 | -4 | 2 | 18 | 46* | -9 | 15
Cc1ccc(CCNc2ncnc(Cl)c2N)cc1 | -23 | -27 | -9 | 11 | -20 | 64* | -69 | 49*
O=C(N/N=C/c1ccc[nH]1)c1ccc(COc2cccc3cccnc23)cc1 | 69* | 36 | 34 | 39 | 79* | 73* | 39* | 89*
CC(C)N1CCN(CCCc2ccccc2)CC1CCO (stereo unspecified) | -16 | 6 | 11 | -1 | 15 | -3 | · | ·
CCCCOc1ccc(C(=O)NC2CCCCN(Cc3cccc(Cl)c3)C2=O)cc1 (stereo unspecified) | · | · | 11 | · | · | 38* | -1 | 23
SMILES | SRC3 inh | NCOA1 inh | NCOA2 inhibitor | Gli-Sufu antag | NR5A2 inv ag | NR2F2 inh | VP16 Luc counter | NR2F2 inh conf
O=C(c1ccccc1)c1ccc(Cn2cc(CCCO)nn2)cc1 | 3 | 6 | 2 | 24 | 20 | 37* | 6 | 13
CCOC(=O)CC[C@@H]1CC[C@]2(CCCN(C(=O)C3CCCCC3)C2)O1 | · | · | -8 | · | · | 4 | · | ·
COc1ccc(-c2cc(C)no2)cc1S(=O)(=O)NCCCN1CCN(c2ccccc2)CC1 | 12 | 4 | -32 | 30 | -8 | 6 | · | ·
Cc1ccc(NC(=O)Cc2ccc(OC(F)F)cc2)c(S(=O)(=O)N2CCOCC2)c1 | · | · | 12 | · | · | 8 | · | ·
N#Cc1c(NC(=O)CSc2ncn[nH]2)sc2c1CCCCC2 | 49 | 36 | 84* | 34 | 53 | 88* | 81* | 79*
CCN(CC)S(=O)(=O)c1ccc(/C=C/C(=O)Nc2ccc(F)cc2F)cc1 | 6 | -17 | -11 | -12 | -4 | 50* | -34 | 28
O=C(Nc1ccc(Oc2cccc(C(F)(F)F)c2)nc1)c1ccco1 | 21 | -13 | 20 | -2 | 8 | 2 | · | ·
CC(C)C[C@H]1COc2cc(F)ccc2S(=O)(=O)N1C | · | · | -6 | · | · | 18 | · | ·
CC(C)CCn1cnc2c(sc3nc4c(cc32)CSC(C)(C)C4)c1=O | -8 | 3 | 38 | -15 | 24 | 55* | -57 | 24
COc1ccc(-n2c(SCC(=O)Nc3ccc(S(=O)(=O)Nc4nccs4)cc3)nnc2-c2cccs2)cc1 | · | · | -6 | · | · | 4 | · | ·
COc1ccc(N/C(N)=N/c2nc(CSc3nnc(C)s3)cc(=O)[nH]2)cc1 | -18 | -2 | -11 | -4 | 34 | 23 | · | ·
Nc1ccc(S(=O)(=O)N2CCc3ccccc32)cc1 | 2 | -10 | 20 | -10 | -7 | 12 | · | ·
CCc1ccc(NC(=O)c2ccc(F)c(S(=O)(=O)NCC3COc4ccccc4O3)c2)cc1 (stereo unspecified) | 23 | -3 | 17 | 0 | 10 | 38* | -4 | 13
O=C(Nc1ccc2oc(-c3ccncc3)nc2c1)c1ccccc1F | -50 | -42 | -12 | -17 | -35 | 1 | · | ·

Screening data: PubChem, several laboratories
